The source of these data is PubChem BioAssay.

SMILES strings stand for the structures. Several values for one entry are separate records, joined by “and”; a condition that tells them apart may be missing. Equal entries are not always repeated. Activity calls are given as the source filed them.

For assay [1], the system named is Plasmodium falciparum Sir2 (PF13_0152, Sir2A). Description: Plasmodium falciparum Sir2A binding compounds – biochemical, small-molecule microarray, 635 nm fluorescence, primary screen (AID 1098).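 Further: score merges spot fluorescence intensity with its signal-to-noise ratio.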 To be noted: fluorescence 635 nm, higher = more signal.
Assay [2] is described as follows: probe aDKK1 binding to arrayed compounds – biochemical, biotinylated probe, 635/667 nm fluorescence, primary screen (AID 1099).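 Further: score merges 667nm spot fluorescence with signal to noise across triplicate slides.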 To be noted: small-molecule microarray, higher = more signal.
The nature of assay [3]: probe aCHRDL2 binding to arrayed compounds – biochemical, biotinylated probe, 635/667 nm fluorescence, primary screen (AID 1100). To be noted: small-molecule microarray, higher = more signal.
The nature of assay [4]: change in splice reporter luminescence, either direction, cell-based, HEK293, spliceosome inhibition project, primary screen (AID 1101).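 Further: HEK293 cells carrying a splicing-competent luciferase reporter gene; test concentration not given here.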 To be noted: HEK293 splicing luciferase reporter, 24 h, higher = more signal, called active from +8 up or from −8 down. Background: Reporter assays use an easily measured gene product as a stand-in for the process of interest.
Assay [5] has as its target Fibroblast growth factor 10 (Homo sapiens) (UniProt O15520). As to the kind of experiment: compounds binding fibroblast growth factor 10 – biochemical, small-molecule microarray, 635 nm fluorescence, primary screen (AID 1102). To be noted: FGF10 binding, fluorescence 635 nm, higher = more signal.
Assay [6] has as its system glycogen synthase kinase-3 (GSK3A per assay name; protocol says GSK3B). Description: compounds binding glycogen synthase kinase-3 – biochemical, small-molecule microarray, 635 nm fluorescence, GSK3A, primary screen (AID 1103). Further: the record names both GSK3A and GSK3B. To be noted: fluorescence 635 nm, higher = more signal.
For assay [7], the target named is Epidermal growth factor receptor (Homo sapiens) (UniProt P00533). As to the kind of experiment: compounds binding epidermal growth factor receptor – biochemical, small-molecule microarray, 635 nm fluorescence, primary screen (AID 1104).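 Further: score merges 667 nm emission intensity with spot signal to noise over triplicate slides.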 To be noted: EGFR binding, higher = more signal.
For assay [8], the target named is Follistatin-related protein 3 (Homo sapiens) (UniProt O95633). Description: compounds binding follistatin-related protein 3 – biochemical, small-molecule microarray, 635 nm fluorescence, primary screen (AID 1105).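 Further: score merges emission near 667 nm and signal to noise per printed spot across three slides.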 To be noted: FSTL3 binding, higher = more signal.
In assay [9] the target is Dickkopf-related protein 1 (Homo sapiens) (UniProt O94907). As to the kind of experiment: small molecules binding DKK1 protein – biochemical, small-molecule microarray, 635 nm fluorescence scan, primary screen (AID 1106).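 Further: score merges emission near 667 nm with signal to noise over three replicate slides.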 To be noted: higher = more signal.
Assay [10] has as its system Inhibin beta A chain (activin A). Description: small molecules binding activin A – biochemical, small-molecule microarray, 635 nm fluorescence scan, primary screen (AID 1107).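 Further: mouse activin A protein probed at 4.33 µg/mL on printed slides; score merges bound-protein fluorescence near 667 nm with spot signal-to-noise.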 To be noted: INHBA, higher = more signal.
The subject of assay [11] is Human papillomavirus type 1a protein E7 (residues 44-93). Description: small molecules binding HPV E7 44-93 – biochemical, small-molecule microarray, residues 44-93, 635 nm fluorescence, primary screen (AID 1108).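 Further: E7 fragment applied at 1 µg/mL in TBST for 1 h at 4 C; score combines spot fluorescence with its signal to noise ratio.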 To be noted: fluorescence 635 nm, higher = more signal.
Assay [12] can be described thus: hepatitis C replication reporter changes, two-sided – Huh7 cells, luciferase reporter, HCV replication inhibitor project, primary screen (AID 1109).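 Further: huh7 hepatoma cells harbouring a luciferase neomycin HCV replicon reporter; luciferase luminescence as measure of HCV replicon replication; test concentration not given here.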 To be noted: Huh7 HCV replicon luciferase reporter, 48 h; higher = more signal.
Assay [13] deals with Left-right determination factor 2 (Homo sapiens) (UniProt O00292). Description: small molecules binding LEFTY2 protein – biochemical, small-molecule microarray, 635 nm fluorescence scan, primary screen (AID 1110). To be noted: higher = more signal.
The target in assay [14] is Calmodulin-1 (Homo sapiens) (UniProt P0DP23). Description: small molecules binding calmodulin-1 with EGTA – biochemical, small-molecule microarray, Cy5-labelled CALM1, profiling panel (AID 1111).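 Further: labelled calmodulin applied in Tris saline Tween buffer holding calcium plus EGTA and DTT.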 To be noted: Cy5-CALM1 binding fluorescence, higher = more signal.
The target is the same in assay [15]. Description: small molecules binding Ca-loaded calmodulin-1 – biochemical, small-molecule microarray, Cy5-labelled CALM1, plus calcium, artefact control for SMM control-protein annotation, profiling panel (AID 1112).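 Further: score merges spot fluorescence with signal to noise from triplicate slides.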 To be noted: Cy5-CALM1 binding fluorescence, higher = more signal.
A short description of assay [16]: probe aWnt5a binding to arrayed compounds – biochemical, biotinylated probe, 635/667 nm fluorescence, primary screen (AID 1113).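 Further: score merges 667 nm fluorescence intensity with signal-to-noise per printed feature.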 To be noted: small-molecule microarray, higher = more signal.
A short description of assay [17]: probe aShh binding to arrayed compounds – biochemical, biotinylated probe, 635/667 nm fluorescence, primary screen (AID 1114).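 Further: probe is biotin-labelled aShh protein from a stem cell growth factor screen; measures binding of labelled protein to compounds printed on the slide; score merges feature fluorescence at 667 nm with signal-to-noise.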 To be noted: small-molecule microarray, higher = more signal.
The nature of assay [18]: probe aNog binding to arrayed compounds – biochemical, biotinylated probe, 635/667 nm fluorescence, primary screen (AID 1115).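 Further: probe is biotinylated aNog protein used at 0.15 µg/mL for 1 h at 4 C; z-score combines 667 nm fluorescence of each spot with its signal to noise.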 To be noted: small-molecule microarray, higher = more signal.
For assay [19], the target named is Torsin-1A-interacting protein 1 (Homo sapiens) (UniProt Q5JTV8). Description: compound microarray binding of lysate hLAP1 – cell lysate, small-molecule microarray, COS7 lysate, 635/667 nm fluorescence, primary screen (AID 1116). To be noted: 635 nm fluorescence, higher = more signal.
The target of assay [20] is Alpha-bungarotoxin (Bungarus multicinctus) (UniProt P60615). Description: compounds binding labelled alpha-BTX control protein – biochemical, small-molecule microarray, Alexa647 label, 635/667 nm fluorescence, artefact control for SMM control protein annotation, profiling panel (AID 1117). To be noted: alpha-BTX-A647 binding fluorescence, higher = more signal.
Alpha-bungarotoxin (Bungarus multicinctus), sequence (P60615 whole entry, looked up): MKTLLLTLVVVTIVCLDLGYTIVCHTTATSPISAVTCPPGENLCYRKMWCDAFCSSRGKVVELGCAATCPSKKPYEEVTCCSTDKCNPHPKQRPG

Dickkopf-related protein 1 (Homo sapiens), sequence (O94907 whole entry, looked up): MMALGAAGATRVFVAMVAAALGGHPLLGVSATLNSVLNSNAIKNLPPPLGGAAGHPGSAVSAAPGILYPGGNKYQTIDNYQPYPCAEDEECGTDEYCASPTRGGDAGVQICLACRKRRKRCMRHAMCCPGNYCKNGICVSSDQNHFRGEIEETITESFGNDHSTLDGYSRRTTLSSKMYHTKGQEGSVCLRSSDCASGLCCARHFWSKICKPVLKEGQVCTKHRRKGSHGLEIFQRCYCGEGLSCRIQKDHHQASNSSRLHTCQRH
Torsin-1A-interacting protein 1 (Homo sapiens), sequence (Q5JTV8 whole entry, looked up): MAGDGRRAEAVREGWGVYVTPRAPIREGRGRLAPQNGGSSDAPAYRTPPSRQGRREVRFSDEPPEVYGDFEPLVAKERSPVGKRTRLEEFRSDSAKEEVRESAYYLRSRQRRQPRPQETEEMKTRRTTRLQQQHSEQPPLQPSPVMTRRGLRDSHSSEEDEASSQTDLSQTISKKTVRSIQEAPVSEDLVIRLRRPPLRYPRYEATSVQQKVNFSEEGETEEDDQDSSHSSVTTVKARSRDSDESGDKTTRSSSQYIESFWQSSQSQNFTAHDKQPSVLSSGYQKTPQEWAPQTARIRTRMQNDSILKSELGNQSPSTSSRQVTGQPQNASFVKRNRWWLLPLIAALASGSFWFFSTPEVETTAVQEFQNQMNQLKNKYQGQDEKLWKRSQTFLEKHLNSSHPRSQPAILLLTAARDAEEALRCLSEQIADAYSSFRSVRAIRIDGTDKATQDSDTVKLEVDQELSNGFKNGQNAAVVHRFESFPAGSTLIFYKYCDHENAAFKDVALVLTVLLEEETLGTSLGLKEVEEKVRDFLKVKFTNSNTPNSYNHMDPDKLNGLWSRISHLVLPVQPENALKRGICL
Epidermal growth factor receptor (Homo sapiens), sequence (P00533 whole entry, looked up): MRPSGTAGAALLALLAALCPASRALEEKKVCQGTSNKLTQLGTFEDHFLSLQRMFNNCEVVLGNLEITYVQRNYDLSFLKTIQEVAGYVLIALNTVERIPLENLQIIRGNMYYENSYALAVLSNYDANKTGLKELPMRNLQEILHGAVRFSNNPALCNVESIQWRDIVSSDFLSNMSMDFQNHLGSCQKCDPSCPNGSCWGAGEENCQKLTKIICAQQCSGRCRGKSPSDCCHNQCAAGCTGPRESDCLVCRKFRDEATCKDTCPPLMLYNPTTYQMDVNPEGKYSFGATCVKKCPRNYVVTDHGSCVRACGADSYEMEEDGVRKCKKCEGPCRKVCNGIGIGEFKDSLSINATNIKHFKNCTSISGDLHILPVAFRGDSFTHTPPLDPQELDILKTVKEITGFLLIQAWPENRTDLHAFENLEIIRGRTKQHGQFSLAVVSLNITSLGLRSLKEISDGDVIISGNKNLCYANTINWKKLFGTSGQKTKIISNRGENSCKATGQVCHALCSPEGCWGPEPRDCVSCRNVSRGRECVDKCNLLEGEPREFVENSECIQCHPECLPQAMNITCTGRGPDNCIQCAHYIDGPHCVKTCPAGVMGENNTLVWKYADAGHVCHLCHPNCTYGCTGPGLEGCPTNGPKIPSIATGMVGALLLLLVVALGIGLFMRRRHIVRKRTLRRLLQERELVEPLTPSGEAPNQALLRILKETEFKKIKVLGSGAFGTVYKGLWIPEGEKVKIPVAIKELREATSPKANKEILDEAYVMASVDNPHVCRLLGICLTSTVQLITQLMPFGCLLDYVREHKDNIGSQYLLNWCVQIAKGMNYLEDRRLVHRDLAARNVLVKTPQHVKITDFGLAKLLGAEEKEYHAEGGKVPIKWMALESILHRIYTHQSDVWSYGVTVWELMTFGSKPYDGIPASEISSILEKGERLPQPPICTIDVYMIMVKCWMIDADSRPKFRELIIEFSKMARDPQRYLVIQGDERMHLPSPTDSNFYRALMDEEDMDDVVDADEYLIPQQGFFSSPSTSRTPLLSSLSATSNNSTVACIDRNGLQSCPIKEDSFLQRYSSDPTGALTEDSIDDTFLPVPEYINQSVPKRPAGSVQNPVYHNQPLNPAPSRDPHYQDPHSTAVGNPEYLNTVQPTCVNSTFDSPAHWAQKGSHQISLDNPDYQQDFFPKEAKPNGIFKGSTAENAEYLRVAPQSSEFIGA
Follistatin-related protein 3 (Homo sapiens), sequence (O95633 whole entry, looked up): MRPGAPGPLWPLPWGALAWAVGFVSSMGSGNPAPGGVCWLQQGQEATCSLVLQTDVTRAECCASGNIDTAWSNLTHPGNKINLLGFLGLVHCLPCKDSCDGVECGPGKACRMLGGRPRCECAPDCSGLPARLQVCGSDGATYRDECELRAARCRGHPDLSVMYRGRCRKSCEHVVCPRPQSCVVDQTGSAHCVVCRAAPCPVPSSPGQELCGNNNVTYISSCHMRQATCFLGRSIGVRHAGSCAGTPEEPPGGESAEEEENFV
Left-right determination factor 2 (Homo sapiens), sequence (O00292 whole entry, looked up): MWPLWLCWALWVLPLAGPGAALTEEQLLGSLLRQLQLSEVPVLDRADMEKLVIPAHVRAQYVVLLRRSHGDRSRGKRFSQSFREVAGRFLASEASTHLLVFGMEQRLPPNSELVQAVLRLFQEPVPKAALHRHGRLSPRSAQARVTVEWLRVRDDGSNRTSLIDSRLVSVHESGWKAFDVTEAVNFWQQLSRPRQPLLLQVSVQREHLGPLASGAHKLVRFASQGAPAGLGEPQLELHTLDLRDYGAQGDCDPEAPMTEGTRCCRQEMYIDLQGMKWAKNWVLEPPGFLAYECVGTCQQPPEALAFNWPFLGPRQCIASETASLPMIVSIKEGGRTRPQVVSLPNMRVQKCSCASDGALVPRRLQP
Fibroblast growth factor 10 (Homo sapiens), sequence (O15520 whole entry, looked up): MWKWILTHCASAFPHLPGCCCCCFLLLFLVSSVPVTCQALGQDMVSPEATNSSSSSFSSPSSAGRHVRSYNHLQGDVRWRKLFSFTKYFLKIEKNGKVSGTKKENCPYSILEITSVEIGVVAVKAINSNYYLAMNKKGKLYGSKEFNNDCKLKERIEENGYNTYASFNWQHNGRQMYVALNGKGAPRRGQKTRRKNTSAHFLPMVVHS

`O=C1[C@H]2[C@H]3[C@H](O)[C@H](O)CC(=NOCc4ccccc4)[C@H]3CC[C@H]2C(=O)N1Cc1ccccc1`: the composite z-score is 0.424 in assay [1]; -0.276 in [2]; -0.476 in [3]; 0.185 in assay [5]; -0.601 in assay [6]; 0.486 in assay [7]. In addition, the composite z-score in [8] was 0.606; in assay [9], 0.737; in assay [10], -0.201; in assay [11], -0.424; in [13], 0.552; in assay [14], -0.0595. The composite z-score in [15] is -0.477; in [16], -0.222; in [17], -0.0772; in assay [18], -0.182; in assay [19], 0.197; in [20] it was -0.0806. Moreover, the z-score in [4] was -2.42 (inactive); in [12], -0.44.
`C#CCCCON=C1C[C@@H](O)[C@@H](O)[C@@H]2[C@@H]3C(=O)N(C4CCCCC4)C(=O)[C@@H]3CC[C@H]12`: the composite z-score was 0.72 in [1]; 0.149 in assay [2]; -0.0642 in assay [3]; 0.402 in assay [5]; 0.355 in [6]; 0.217 in [7]. The composite z-score is 0.348 in assay [8]; 0.0938 in [9]; 0.24 in [10]; 0.774 in assay [11]; 0.16 in assay [13]; 0.974 in assay [14]. Moreover, the composite z-score in assay [15] was 0.244; in assay [16], 0.454; in [17] it was -0.0177; in assay [18], -0.134; in [19], 0.104; in assay [20], 2.51. The z-score is -0.285 (inactive) in assay [4] and -0.147 in assay [12].
As for `C=CCN(C(=O)C1N(C(C)(C)CO)C(=O)C2C(C(=O)O)C3C=CC21O3)C(C)(C)C` (stereo not given), the composite z-score in assay [1] is -0.0242 and 0.712; in [2], 0.338 and 0.0018; in assay [3], 1.06 and 1.01; in [5] it was -0.95 and -1.33; in assay [6] it was -1.24 and -1.03; in assay [7], -2.18 and -1.68. In addition, the composite z-score in assay [8] was -2.45 and -2.42; in assay [9], -2.28 and -3.04; in assay [10] it was -3 and -3.14; in [11], -0.898 and 0.0796; in assay [13] it was -3.78 and -1.84; in assay [14] it was -0.742 and -0.353. The composite z-score in assay [15] was 0.271 and 0.369; in assay [16], -0.286 and -0.148; in [17] it was -0.138; in [18] it was -0.183 and -0.0144; in assay [19] it was -1.69 and 3.03; in [20] it was -2.08 and 1.04. Further, the z-score was 0.153 (inactive) and -0.231 (inactive) in assay [4]; -0.276 and -0.577 in assay [12].
`C=CCN(C(=O)C(c1cccs1)N(CCOCCO)C(=O)/C=C\C(=O)O)c1ccc(OC)cc1` (stereo not given): the composite z-score in [1] is -1.53 and -0.0146; in [2], -0.626 and -0.357; in assay [3], -0.183 and 0.97; in assay [5], -0.934 and -0.942; in assay [6], -0.903 and -0.645; in assay [7] it was -0.254 and -1.5. For the same compound, the composite z-score in assay [8] is -0.603 and -1.07; in [9], -0.151 and -2.76; in assay [10], -0.539 and -0.186; in assay [11] it was -2.11 and -1.15; in [13], 0.0612 and -1.47; in [14] it was -0.328 and -1.13. For the same compound, the composite z-score in assay [15] was -0.0309 and 0.36; in assay [16], -0.214 and -0.232; in assay [17] it was -0.291 and -0.138; in assay [18] it was -0.636 and 0.146; in assay [19], -0.618 and -0.178; in assay [20] it was -0.744 and -2.86. Also, the z-score in assay [4] is -1.88 (inactive) and -1.58 (inactive); in assay [12], 1.49 and 0.42.
In the case of `C=CCN(C(=O)C1N(c2ccc(CCO)cc2)C(=O)C2C(C(=O)O)C3C=CC21O3)c1ccc(OC)cc1` (stereo not given), the composite z-score in assay [1] is 1.07 and -0.0141; in [2], -0.0654 and -0.638; in [3] it was 0.581 and 0.683; in assay [5], -0.0665 and -1.53; in [6], -0.313 and -1.1; in assay [7], -1.33 and -1.47. Moreover, the composite z-score was -1.01 and -0.528 in assay [8]; -1.35 and -0.641 in [9]; -2.09 and -3.41 in assay [10]; -0.178 and -3.84 in assay [11]; -1.59 and -1.27 in assay [13]; -0.394 and -0.181 in assay [14]. In addition, the composite z-score was -0.702 and 0.0188 in [15]; -0.154 and -0.285 in assay [16]; 0.0899 and -0.239 in [17]; -0.172 and 0.0343 in [18]; -0.447 and 0.206 in assay [19]; -0.102 and -0.62 in [20]. The z-score in [4] was 0.119 (inactive) and -0.374 (inactive); in [12], 0.174 and 0.383.
